In PubChem BioAssay AID588676 (Johns Hopkins Ion Channel Center, 2011):
Hit rate of the full screen: of about 310,000 compounds, about 3,900 (1.3%) were called active.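 How the source made its calls: active means calcium-response B-score plate-corrected more than 3 library SD below zero, starting fluorescence within 5 deviations, no agonist response on first addition; inactive means the rest.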 Many of the other results were omitted from the sample, so actives are more common in it than they were.

target: Mas-related G-protein coupled receptor member X1 (Homo sapiens) (UniProt Q96LB2); test: blockade of BAM8-22-evoked MrgX1 calcium response – HEK293 cells, Fluo-4 calcium flux, primary screen (AID 588676); conditions: Fluo-4, BAM8-22 antagonism, at 10 µM; hits give low values;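 on B-score: peak minus trough fluorescence over baseline after final BAM8-22 challenge near maximal dose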
Sequence (Q96LB2 whole entry, looked up): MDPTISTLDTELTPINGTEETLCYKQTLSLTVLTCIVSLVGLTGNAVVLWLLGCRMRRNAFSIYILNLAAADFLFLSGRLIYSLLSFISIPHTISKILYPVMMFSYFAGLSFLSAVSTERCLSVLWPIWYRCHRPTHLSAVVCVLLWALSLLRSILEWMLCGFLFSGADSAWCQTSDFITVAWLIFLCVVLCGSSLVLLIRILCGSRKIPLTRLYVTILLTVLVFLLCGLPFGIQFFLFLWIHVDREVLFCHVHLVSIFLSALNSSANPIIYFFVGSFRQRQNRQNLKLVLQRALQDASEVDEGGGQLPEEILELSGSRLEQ

SMILES | B-score
CCCN1CC=C2C(C#N)=C(N)C(C#N)(C#N)C(c3cc(OC)ccc3OC)C2C1 (stereo unspecified) | -7.07 (active)
Clc1ccc(Nc2nc(-c3cccs3)cs2)nc1 | inactive
CCOC(=O)c1c(NC(=O)CSc2nccc(=O)[nH]2)sc(C)c1C | inactive
COc1cc2c(cc1O)C(SC)=NC(C)(C)C2 | -5.85 (active)
COC1=CCC2([N+](=O)[O-])CN(CC(=O)O)CC1([N+](=O)[O-])C2 (stereo unspecified) | -5.87 (active)
Cc1nn(C)c(C)c1Sc1ccccc1N | inactive
COc1ccc(CN2CCN(C(=O)CCC(=O)Nc3nnc(C(C)C)s3)CC2)cc1F | inactive
COc1cccc(-n2c(Cc3cc(=O)[nH]c(=O)[nH]3)nnc2SCC(=O)Nc2ccccc2)c1 | inactive
CC(=O)N(C)c1ccc(NC(=O)Nc2cccc3ccccc23)cc1 | inactive
Cc1ccc(C)n1NC(=O)c1ccc([N+](=O)[O-])cc1 | inactive
COCCOC(=O)C1=C(C)NC(=O)NC1c1cc2c(cc1Br)OCO2 (stereo unspecified) | inactive
Cc1ccc(CCC(=O)Nc2ncc(Cc3cc(Cl)ccc3Cl)s2)o1 | inactive
COc1ccc(NS(=O)(=O)c2ccc(NC(=O)c3ccc(N(C)S(C)(=O)=O)cc3)cc2)cc1 | inactive
C=CCN1CC(C)/C(=N\O)CC1C (stereo unspecified) | inactive
COc1ccc2cc(-c3[nH]ncc3CNCCn3nc(C)cc3C)ccc2c1 | inactive
O=C(c1c(F)cccc1Cl)N1CCN(S(=O)(=O)c2ccc3c(c2)OCCCO3)CC1 | inactive
O=Cc1ccc(OCc2cn3ccccc3n2)cc1 | inactive
CCCCC1(C(=O)OCC)NC(c2ccc(O)cc2)C2C(=O)N(c3ccccc3)C(=O)C21 (stereo unspecified) | inactive
CCOc1ccc(C(=O)Nc2ccc(S(=O)(=O)Nc3cc(C)on3)cc2)cc1 | inactive
COC(=O)c1cccc(C(=O)N2CCCC(Nc3ccc4c(c3)OCCO4)C2)c1 (stereo unspecified) | inactive
O=C(O)CN1CCN(C(c2ccccc2)c2ccccc2)CC1 | inactive
Cc1ccc(NC(=O)CN2CCC3(O)CCCCC3C2c2ccc3c(c2)OCO3)c(C)c1 (stereo unspecified) | inactive

SMILES | B-score
CN(C)S(=O)(=O)c1ccc(N2CCCC2)c(C(=O)Nc2cccc(F)c2)c1 | inactive
Cc1nc(N2CCN(c3ccccn3)CC2)c2c(C)c(C(=O)Nc3ccc(F)cc3)sc2n1 | inactive
Cn1nc(C(F)(F)F)cc1-c1ccc(/C=C(\C#N)C(=O)c2cccc(C(F)(F)F)c2)s1 | inactive
Cc1nn(Cc2ccccc2)c2c1C(c1ccccc1)C(C#N)=C(N)O2 (stereo unspecified) | inactive
COc1cccc(-c2cccc(NC(=O)C3CCN(C4CCC4)CC3)c2)c1 | inactive
O=c1[nH]c(=O)c2nc3ccccc3nc2[nH]1 | -4.56 (active)
CC1CCC(NC(=O)C2c3ccccc3C(=O)N2Cc2ccc3c(c2)OCO3)CC1 (stereo unspecified) | inactive
COc1ccccc1CNC(=O)C1CCCN(S(=O)(=O)c2cccc3cccnc23)C1 (stereo unspecified) | inactive
CC(=O)C1=C(C)NC(=O)NC1c1ccc2c(c1)OCO2 (stereo unspecified) | inactive
c1ccc(-c2[nH]ncc2-c2nc3ccccc3[nH]2)cc1 | -5.86 (active)
NS(=O)(=O)c1ccc(NC(=S)Nc2ccc(Br)c(Cl)c2)cc1 | -5.41 (active)
CCN1CCN(c2cc3nc(C)n(Cc4ccccc4)c(=O)c3cc2NC(=O)c2ccccc2F)CC1 | inactive
COCC(C)NC(=O)c1ccc(Cl)c(Cl)c1 (stereo unspecified) | -8.76 (active)
CCCCc1nc2ccccc2c(=O)n1NC(=O)c1c(O)c2cccc3c2n(c1=O)CC3 | inactive
COCCN(Cc1cc2cc3c(cc2nc1Cl)OCO3)C(=O)c1cccc(C)c1 | inactive
CCOC(=O)CNC(=O)CSc1ncccc1-c1nc2ccccc2[nH]1 | inactive
COc1cc(CC(=O)Nc2nc(-c3ccc(F)c(F)c3)cs2)cc(OC)c1OC | inactive
CCOC(=O)N1CCN(C(=O)c2cn(C)c3ccc(S(=O)(=O)N(CC)CC)cc3c2=O)CC1 | inactive
CCn1c(SCC(=O)Nc2cc(C)ccc2C)nnc1-c1cnccn1 | inactive
CCN1C(=O)[C@H]2[C@@H](c3ccc(SC4CCCCC4)c(OC)c3)N[C@@](Cc3ccccc3)(C(=O)OC)[C@H]2C1=O | inactive
COc1ccc(C(=O)NC2CCCc3c2cnn3-c2cccc(C)c2C)c(OC)n1 (stereo unspecified) | -8.89 (active)
Cc1cccc(N(CC(=O)Nc2ccc(-c3nc4ccc(C)cc4s3)cc2)S(C)(=O)=O)c1 | inactive

SMILES | B-score
Cc1ccc(NC(=O)Nc2cccnc2)cc1 | inactive
OC(c1ccccc1)c1nccn1Cc1ccccc1 (stereo unspecified) | inactive
CCOc1ccc(CCNC(=O)Nc2ccccc2)cc1OCC | inactive
O=C(NCCc1csc(-c2ccccc2)n1)c1ccccc1F | inactive
COC(=O)c1sc(-c2ccc(C(C)(C)C)cc2)cc1NC(=O)/C=C/C(=O)O | -9.91 (active)
CCC1CCCCN1CCNC(=O)c1[nH]c(C)c(C(C)=O)c1C (stereo unspecified) | -5.1 (active)
Cc1c(Br)c([N+](=O)[O-])nn1CC(=O)Nc1sc2c(c1C(=O)OC(C)C)CCC(C)C2 (stereo unspecified) | inactive
COc1ccc([N+](=O)[O-])cc1NC(=O)CCc1ccccc1 | inactive
O=C(COc1ccccc1F)NC1CC1 | inactive
CCc1nnc(NC(=O)c2sc3nc(C)cc(COC)c3c2N)s1 | inactive
Cc1ccc2oc(=O)c3cnn(CC(=O)N4CCCCCC4)c3c2c1 | inactive
COc1ccc(-n2c(SCC(=O)NCc3ccco3)nnc2-c2c[nH]c3ccccc23)cc1 | -6.52 (active)
COc1ccc2[nH]c3nc(SCC(=O)NC4CC4)nnc3c2c1 | inactive
Cc1ccc2nc(-c3ccc(NC(=O)c4cccnc4)cc3)oc2c1 | -5.36 (active)
CCOc1ccc(NC(=O)[C@H](C)NC(=O)C2CC(=O)N(c3ccc(OC)cc3)C2)cc1 (stereo partly specified) | inactive
Nc1[nH][nH]c(=O)c1N=Nc1ccc2c(c1)OCO2 | inactive
Cc1nccn1CCC1CCCCN1C(=O)CCc1nnc(-c2ccsc2)o1 (stereo unspecified) | -4.86 (active)
NS(=O)(=O)c1ccccc1NC(=O)c1c(O)c2ccccc2[nH]c1=O | inactive
C/C(CC(=O)NC(C)(C)C)=N\NC(=O)c1ccco1 | inactive
CCOC(=O)C(Sc1ncc(C#N)c(N)n1)C(C)C (stereo unspecified) | inactive
S=C(NCc1ccc(Cl)cc1)NC1CCCCC1 | inactive
Cc1ccc(CNC(=O)CSc2nnc3c(n2)[nH]c2ccc(F)cc23)cc1 | -5.01 (active)
